Data reported in the supplement of paper PMC4022240.
± gives the standard deviation.

Key:
Experiment in all cases: peptide microarray binding signal (635 nm), min-max normalized on array (fraction of array maximum); higher = stronger binding
[1] = biological target: T1, HaloTag-ATRX ADD domain (163-292)
T1 chain: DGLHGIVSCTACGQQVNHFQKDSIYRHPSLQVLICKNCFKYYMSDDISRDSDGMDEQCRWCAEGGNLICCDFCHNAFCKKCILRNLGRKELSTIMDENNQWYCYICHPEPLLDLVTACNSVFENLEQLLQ
Outline: (§1)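 Within each library, mean intensities of triplicate spots were min-max scaled to give the binding signal. The spots were histone 13-mer peptide–cellulose conjugates on nitrocellulose with a Cy3 tracer, blocked overnight at 4°C. They were then probed for 1 h at 4°C using biotin-labelled HaloTag reader fusions (10 nM to 1 μM) with streptavidin-Alexa Fluor 647 or rabbit histone antibodies (1:10,000 to 1:2,000) with anti-rabbit Alexa 647, and scanned at 635 nm for signal and 532 nm for misprints on an Axon GenePix 4000B.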

[2] = biological target: HaloTag-ING2 PHD (mouse Ing2 200-280)
Outline: as §1

[3] = biological target: anti-H3K4me3 antibody ab8580
Outline: as §1

[4] = biological target: anti-H3K9me3 antibody ab8898
Outline: as §1

[5] = peptide region: H3 11-23, peptide modifications: H3R17me2s, binder concentration: 1:2,000 dilution
[6] = peptide region: H3 11-23, peptide modifications: H3R17me2s, binder concentration: 1:10,000 dilution
[7] = peptide region: H3 11-23, peptide modifications: H3R17me2s H3K18me1, binder concentration: 1:2,000 dilution
[8] = peptide region: H3 11-23, peptide modifications: H3R17me2s H3K18me1, binder concentration: 1:10,000 dilution
[9] = peptide region: H3 11-23, peptide modifications: H3R17me2a, binder concentration: 1:2,000 dilution
[10] = peptide region: H3 11-23, peptide modifications: H3R17me2a, binder concentration: 1:10,000 dilution
[11] = peptide region: H3 11-23, peptide modifications: H3R17me2s H3K18me2, binder concentration: 1:2,000 dilution
[12] = peptide region: H3 11-23, peptide modifications: H3R17me2s H3K18me2, binder concentration: 1:10,000 dilution
[13] = peptide region: H3 20-32, peptide modifications: H3K23me1 H3K27ac, binder concentration: 1:2,000 dilution
[14] = peptide region: H3 20-32, peptide modifications: H3K23me1 H3K27ac, binder concentration: 1:10,000 dilution
[15] = peptide region: H3 20-32, peptide modifications: H3K23me1 H3K27me3, binder concentration: 1:2,000 dilution
[16] = peptide region: H3 20-32, peptide modifications: H3K23me1 H3K27me3, binder concentration: 1:10,000 dilution
[17] = peptide region: H3 20-32, peptide modifications: H3K23ac H3K27ac, binder concentration: 1:2,000 dilution
[18] = peptide region: H3 20-32, peptide modifications: H3K23ac H3K27ac, binder concentration: 1:10,000 dilution
[19] = peptide region: H3 20-32, peptide modifications: H3K23me1, binder concentration: 1:2,000 dilution
[20] = peptide region: H3 20-32, peptide modifications: H3K23me1, binder concentration: 1:10,000 dilution
[21] = peptide region: H3 20-32, peptide modifications: H3K23ac H3K27me1, binder concentration: 1:2,000 dilution
[22] = peptide region: H3 20-32, peptide modifications: H3K23ac H3K27me1, binder concentration: 1:10,000 dilution
[23] = peptide region: H3 20-32, peptide modifications: H3K23ac H3K27me3, binder concentration: 1:2,000 dilution
[24] = peptide region: H3 20-32, peptide modifications: H3K23ac H3K27me3, binder concentration: 1:10,000 dilution

Binder: TGGKAPRKQLATK [H3 11-23 T G G K A P Rme2s K Q L A T K]
- peptide microarray binding signal ([1]; peptide region: H3 11-23, peptide modifications: H3R17me2s, binder concentration: 50 nM): 0.00332 ± 8.4e-05
- peptide microarray binding signal ([1]; peptide region: H3 11-23, peptide modifications: H3R17me2s, binder concentration: 500 nM): 0.00543 ± 0.00073
- peptide microarray binding signal ([2]; peptide region: H3 11-23, peptide modifications: H3R17me2s, binder concentration: 10 nM): 0.003163 ± 1.7e-05
- peptide microarray binding signal ([2]; peptide region: H3 11-23, peptide modifications: H3R17me2s, binder concentration: 100 nM): 0.00411 ± 0.00034
- peptide microarray binding signal [3, 5]: 0.001 ± 5.2e-05
- peptide microarray binding signal [3, 6]: 0.00108
- peptide microarray binding signal [4, 5]: 0.00128 ± 0.00017
- peptide microarray binding signal [4, 6]: 0.0011 ± 4e-05

Binder: TGGKAPRKQLATK [H3 11-23 T G G K A P Rme2s Kme Q L A T K]
- peptide microarray binding signal ([1]; peptide region: H3 11-23, peptide modifications: H3R17me2s H3K18me1, binder concentration: 50 nM): 0.00755 ± 0.00027
- peptide microarray binding signal ([1]; peptide region: H3 11-23, peptide modifications: H3R17me2s H3K18me1, binder concentration: 500 nM): 0.00986 ± 0.00028
- peptide microarray binding signal ([2]; peptide region: H3 11-23, peptide modifications: H3R17me2s H3K18me1, binder concentration: 10 nM): 0.0187 ± 0.00059
- peptide microarray binding signal ([2]; peptide region: H3 11-23, peptide modifications: H3R17me2s H3K18me1, binder concentration: 100 nM): 0.0288 ± 0.002
- peptide microarray binding signal [3, 7]: 0.0153 ± 0.0029
- peptide microarray binding signal [3, 8]: 0.0127 ± 0.0012
- peptide microarray binding signal [4, 7]: 0.00368 ± 0.00012
- peptide microarray binding signal [4, 8]: 0.00254 ± 3.9e-05

Binder: TGGKAPRKQLATK [H3 11-23 T G G K A P Rme2a K Q L A T K]
- peptide microarray binding signal ([1]; peptide region: H3 11-23, peptide modifications: H3R17me2a, binder concentration: 50 nM): 0.0047 ± 0.00017
- peptide microarray binding signal ([1]; peptide region: H3 11-23, peptide modifications: H3R17me2a, binder concentration: 500 nM): 0.00767 ± 0.00072
- peptide microarray binding signal ([2]; peptide region: H3 11-23, peptide modifications: H3R17me2a, binder concentration: 10 nM): 0.00328 ± 9.3e-05
- peptide microarray binding signal ([2]; peptide region: H3 11-23, peptide modifications: H3R17me2a, binder concentration: 100 nM): 0.00921 ± 0.0033
- peptide microarray binding signal [3, 9]: 0.001001 ± 8.5e-06
- peptide microarray binding signal [3, 10]: 0.000742
- peptide microarray binding signal [4, 9]: 0.00116 ± 7.7e-05
- peptide microarray binding signal [4, 10]: 0.00156 ± 3e-05

Binder: TGGKAPRKQLATK [H3 11-23 T G G K A P Rme2s Kme2 Q L A T K]
- peptide microarray binding signal ([1]; peptide region: H3 11-23, peptide modifications: H3R17me2s H3K18me2, binder concentration: 50 nM): 0.00549 ± 0.0002
- peptide microarray binding signal ([1]; peptide region: H3 11-23, peptide modifications: H3R17me2s H3K18me2, binder concentration: 500 nM): 0.0107 ± 0.00094
- peptide microarray binding signal ([2]; peptide region: H3 11-23, peptide modifications: H3R17me2s H3K18me2, binder concentration: 10 nM): 0.0163 ± 0.0016
- peptide microarray binding signal ([2]; peptide region: H3 11-23, peptide modifications: H3R17me2s H3K18me2, binder concentration: 100 nM): 0.0188 ± 0.0013
- peptide microarray binding signal [3, 11]: 0.02 ± 0.0013
- peptide microarray binding signal [3, 12]: 0.0106 ± 0.0017
- peptide microarray binding signal [4, 11]: 0.00296 ± 0.00028
- peptide microarray binding signal [4, 12]: 0.00259 ± 6.1e-05

Binder: LATKAARKSAPAT [H3 20-32 L A T Kme A A R Kac S A P A T]
- peptide microarray binding signal ([1]; peptide region: H3 20-32, peptide modifications: H3K23me1 H3K27ac, binder concentration: 50 nM): 0.0232 ± 0.00051
- peptide microarray binding signal ([1]; peptide region: H3 20-32, peptide modifications: H3K23me1 H3K27ac, binder concentration: 500 nM): 0.0506 ± 0.0021
- peptide microarray binding signal ([2]; peptide region: H3 20-32, peptide modifications: H3K23me1 H3K27ac, binder concentration: 10 nM): 0.058 ± 0.0036
- peptide microarray binding signal ([2]; peptide region: H3 20-32, peptide modifications: H3K23me1 H3K27ac, binder concentration: 100 nM): 0.0801 ± 0.006
- peptide microarray binding signal [3, 13]: 0.0267 ± 0.0037
- peptide microarray binding signal [3, 14]: 0.0268 ± 0.003
- peptide microarray binding signal [4, 13]: 0.0161 ± 0.0018
- peptide microarray binding signal [4, 14]: 0.0113 ± 0.0012

Binder: LATKAARKSAPAT [H3 20-32 L A T Kme A A R Kme3 S A P A T]
- peptide microarray binding signal ([1]; peptide region: H3 20-32, peptide modifications: H3K23me1 H3K27me3, binder concentration: 50 nM): 0.005266 ± 3.8e-05
- peptide microarray binding signal ([1]; peptide region: H3 20-32, peptide modifications: H3K23me1 H3K27me3, binder concentration: 500 nM): 0.00848 ± 0.00016
- peptide microarray binding signal ([2]; peptide region: H3 20-32, peptide modifications: H3K23me1 H3K27me3, binder concentration: 10 nM): 0.0135 ± 0.00027
- peptide microarray binding signal ([2]; peptide region: H3 20-32, peptide modifications: H3K23me1 H3K27me3, binder concentration: 100 nM): 0.01991 ± 8.1e-05
- peptide microarray binding signal [3, 15]: 0.0287 ± 0.0026
- peptide microarray binding signal [3, 16]: 0.0313 ± 0.0019
- peptide microarray binding signal [4, 15]: 0.078 ± 0.0011
- peptide microarray binding signal [4, 16]: 0.0363 ± 0.0019

Binder: LATKAARKSAPAT [H3 20-32 L A T Kac A A R Kac S A P A T]
- peptide microarray binding signal ([1]; peptide region: H3 20-32, peptide modifications: H3K23ac H3K27ac, binder concentration: 50 nM): 0.0196 ± 0.0013
- peptide microarray binding signal ([1]; peptide region: H3 20-32, peptide modifications: H3K23ac H3K27ac, binder concentration: 500 nM): 0.0397 ± 0.0034
- peptide microarray binding signal ([2]; peptide region: H3 20-32, peptide modifications: H3K23ac H3K27ac, binder concentration: 10 nM): 0.0424 ± 0.0038
- peptide microarray binding signal ([2]; peptide region: H3 20-32, peptide modifications: H3K23ac H3K27ac, binder concentration: 100 nM): 0.0536 ± 0.0026
- peptide microarray binding signal [3, 17]: 0.0164 ± 0.0012
- peptide microarray binding signal [3, 18]: 0.0172 ± 0.00041
- peptide microarray binding signal [4, 17]: 0.016 ± 0.002
- peptide microarray binding signal [4, 18]: 0.00848 ± 0.00094

Binder: LATKAARKSAPAT [H3 20-32 L A T Kme A A R K S A P A T]
- peptide microarray binding signal ([1]; peptide region: H3 20-32, peptide modifications: H3K23me1, binder concentration: 50 nM): 0.0042 ± 0.00011
- peptide microarray binding signal ([1]; peptide region: H3 20-32, peptide modifications: H3K23me1, binder concentration: 500 nM): 0.00714 ± 0.00042
- peptide microarray binding signal ([2]; peptide region: H3 20-32, peptide modifications: H3K23me1, binder concentration: 10 nM): 0.0107 ± 0.00011
- peptide microarray binding signal ([2]; peptide region: H3 20-32, peptide modifications: H3K23me1, binder concentration: 100 nM): 0.0176 ± 0.00097
- peptide microarray binding signal [3, 19]: 0.00564 ± 0.0011
- peptide microarray binding signal [3, 20]: 0.0116 ± 0.0039
- peptide microarray binding signal [4, 19]: 0.00267 ± 0.00032
- peptide microarray binding signal [4, 20]: 0.00242 ± 0.00013

Binder: LATKAARKSAPAT [H3 20-32 L A T Kac A A R Kme S A P A T]
- peptide microarray binding signal ([1]; peptide region: H3 20-32, peptide modifications: H3K23ac H3K27me1, binder concentration: 50 nM): 0.0068 ± 0.00024
- peptide microarray binding signal ([1]; peptide region: H3 20-32, peptide modifications: H3K23ac H3K27me1, binder concentration: 500 nM): 0.0141 ± 0.0013
- peptide microarray binding signal ([2]; peptide region: H3 20-32, peptide modifications: H3K23ac H3K27me1, binder concentration: 10 nM): 0.0291 ± 0.00095
- peptide microarray binding signal ([2]; peptide region: H3 20-32, peptide modifications: H3K23ac H3K27me1, binder concentration: 100 nM): 0.0373 ± 0.0027
- peptide microarray binding signal [3, 21]: 0.0154 ± 0.0014
- peptide microarray binding signal [3, 22]: 0.0175 ± 0.003
- peptide microarray binding signal [4, 21]: 0.00459 ± 0.00035
- peptide microarray binding signal [4, 22]: 0.00513 ± 0.00045

Binder: LATKAARKSAPAT [H3 20-32 L A T Kac A A R Kme3 S A P A T]
- peptide microarray binding signal ([1]; peptide region: H3 20-32, peptide modifications: H3K23ac H3K27me3, binder concentration: 50 nM): 0.006363 ± 3.7e-05
- peptide microarray binding signal ([1]; peptide region: H3 20-32, peptide modifications: H3K23ac H3K27me3, binder concentration: 500 nM): 0.00867 ± 0.00016
- peptide microarray binding signal ([2]; peptide region: H3 20-32, peptide modifications: H3K23ac H3K27me3, binder concentration: 10 nM): 0.0207 ± 0.00046
- peptide microarray binding signal ([2]; peptide region: H3 20-32, peptide modifications: H3K23ac H3K27me3, binder concentration: 100 nM): 0.0281 ± 0.00085
- peptide microarray binding signal [3, 23]: 0.0464 ± 0.0087
- peptide microarray binding signal [3, 24]: 0.044 ± 0.0054
- peptide microarray binding signal [4, 23]: 0.253 ± 0.019
- peptide microarray binding signal [4, 24]: 0.122 ± 0.0084
